Composite z-score and z-score data for 13 molecules are collected here from PubChem BioAssay.

Assay [1] has as its system Human papillomavirus type 1a protein E7 (residues 44-93). Put plainly: small molecules binding HPV E7 44-93 – biochemical, small-molecule microarray, residues 44-93, 635 nm fluorescence, primary screen (AID 1108).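 Further: E7 fragment applied at 1 µg/mL in TBST for 1 h at 4 C; score combines spot fluorescence with its signal to noise ratio.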 The following applies: fluorescence 635 nm, higher = more signal.
The nature of assay [2]: hepatitis C replication reporter changes, two-sided – Huh7 cells, luciferase reporter, HCV replication inhibitor project, primary screen (AID 1109).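 Further: huh7 hepatoma cells harbouring a luciferase neomycin HCV replicon reporter; luciferase luminescence as measure of HCV replicon replication; test concentration not given here.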 The following applies: Huh7 HCV replicon luciferase reporter, 48 h; higher = more signal.
For assay [3], the target named is Left-right determination factor 2 (Homo sapiens) (UniProt O00292). Briefly: small molecules binding LEFTY2 protein – biochemical, small-molecule microarray, 635 nm fluorescence scan, primary screen (AID 1110). Particulars: higher = more signal.
Assay [4] addresses Calmodulin-1 (Homo sapiens) (UniProt P0DP23). Briefly: small molecules binding calmodulin-1 with EGTA – biochemical, small-molecule microarray, Cy5-labelled CALM1, profiling panel (AID 1111).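 Further: labelled calmodulin applied in Tris saline Tween buffer holding calcium plus EGTA and DTT.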 Particulars: Cy5-CALM1 binding fluorescence, higher = more signal.
The target is the same in assay [5]. Put plainly: small molecules binding Ca-loaded calmodulin-1 – biochemical, small-molecule microarray, Cy5-labelled CALM1, plus calcium, artefact control for SMM control-protein annotation, profiling panel (AID 1112).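 Further: score merges spot fluorescence with signal to noise from triplicate slides.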 Particulars: Cy5-CALM1 binding fluorescence, higher = more signal.
A short description of assay [6]: probe aWnt5a binding to arrayed compounds – biochemical, biotinylated probe, 635/667 nm fluorescence, primary screen (AID 1113).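 Further: score merges 667 nm fluorescence intensity with signal-to-noise per printed feature.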 The following applies: small-molecule microarray, higher = more signal.
Assay [7] in a line: probe aShh binding to arrayed compounds – biochemical, biotinylated probe, 635/667 nm fluorescence, primary screen (AID 1114).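 Further: probe is biotin-labelled aShh protein from a stem cell growth factor screen; measures binding of labelled protein to compounds printed on the slide; score merges feature fluorescence at 667 nm with signal-to-noise.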 The following applies: small-molecule microarray, higher = more signal.
The nature of assay [8]: probe aNog binding to arrayed compounds – biochemical, biotinylated probe, 635/667 nm fluorescence, primary screen (AID 1115).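 Further: probe is biotinylated aNog protein used at 0.15 µg/mL for 1 h at 4 C; z-score combines 667 nm fluorescence of each spot with its signal to noise.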 The following applies: small-molecule microarray, higher = more signal.
In assay [9] the target is Torsin-1A-interacting protein 1 (Homo sapiens) (UniProt Q5JTV8). Put plainly: compound microarray binding of lysate hLAP1 – cell lysate, small-molecule microarray, COS7 lysate, 635/667 nm fluorescence, primary screen (AID 1116). The following applies: 635 nm fluorescence, higher = more signal.
The target of assay [10] is Alpha-bungarotoxin (Bungarus multicinctus) (UniProt P60615). Briefly: compounds binding labelled alpha-BTX control protein – biochemical, small-molecule microarray, Alexa647 label, 635/667 nm fluorescence, artefact control for SMM control protein annotation, profiling panel (AID 1117). The following applies: alpha-BTX-A647 binding fluorescence, higher = more signal.
Sequence of Alpha-bungarotoxin (Bungarus multicinctus) (P60615 whole entry, looked up): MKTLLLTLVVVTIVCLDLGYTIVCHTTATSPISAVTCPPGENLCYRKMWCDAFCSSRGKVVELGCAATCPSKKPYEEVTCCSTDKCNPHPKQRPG

Sequence of Torsin-1A-interacting protein 1 (Homo sapiens) (Q5JTV8 whole entry, looked up): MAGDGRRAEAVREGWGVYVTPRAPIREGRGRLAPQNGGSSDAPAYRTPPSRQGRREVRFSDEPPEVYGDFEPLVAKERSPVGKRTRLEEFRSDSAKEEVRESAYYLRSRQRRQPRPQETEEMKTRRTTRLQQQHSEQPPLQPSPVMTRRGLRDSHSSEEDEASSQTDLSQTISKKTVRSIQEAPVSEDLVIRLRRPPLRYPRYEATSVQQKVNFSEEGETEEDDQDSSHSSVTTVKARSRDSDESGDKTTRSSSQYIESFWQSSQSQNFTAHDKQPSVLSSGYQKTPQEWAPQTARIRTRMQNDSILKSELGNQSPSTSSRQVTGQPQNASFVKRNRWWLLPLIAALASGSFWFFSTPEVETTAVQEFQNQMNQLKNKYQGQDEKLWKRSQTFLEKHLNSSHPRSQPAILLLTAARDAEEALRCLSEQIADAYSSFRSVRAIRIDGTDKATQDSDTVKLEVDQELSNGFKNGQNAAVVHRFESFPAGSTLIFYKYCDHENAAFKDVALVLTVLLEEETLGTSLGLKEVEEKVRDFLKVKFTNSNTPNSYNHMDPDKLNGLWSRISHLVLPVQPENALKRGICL
Sequence of Left-right determination factor 2 (Homo sapiens) (O00292 whole entry, looked up): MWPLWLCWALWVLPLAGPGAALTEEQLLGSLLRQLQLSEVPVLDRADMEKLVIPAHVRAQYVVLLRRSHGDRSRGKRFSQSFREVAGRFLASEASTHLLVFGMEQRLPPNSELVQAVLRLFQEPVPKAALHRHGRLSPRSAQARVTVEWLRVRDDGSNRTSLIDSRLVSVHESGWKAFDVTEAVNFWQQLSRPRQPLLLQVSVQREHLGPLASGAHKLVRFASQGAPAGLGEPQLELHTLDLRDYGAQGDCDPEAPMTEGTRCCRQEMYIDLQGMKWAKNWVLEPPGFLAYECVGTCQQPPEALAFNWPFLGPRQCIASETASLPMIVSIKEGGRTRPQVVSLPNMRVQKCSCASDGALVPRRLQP

With `Cc1cc2c(nc1C)CCCCN2CC(O)CN1CCCc2nc(-c3ccc(Br)cc3)ccc21` (stereo not given), the composite z-score in assay [1] was 0.599; in assay [3], 0.615; in assay [4], 0.114; in assay [5] it was -0.823; in assay [6], 0.093; in assay [7], 0.304. Further, the results for the composite z-score in assay [8], in assay [9] and in assay [10] were 0.17, 0.404 and 0.888, respectively. In [2], the z-score was -0.116.
Regarding `CON=C[C@@H](OC)[C@H](C)C=CCC(=O)OC`, the composite z-score in [1] was -1.72; in [3], 0.262; in assay [4], -0.491; in [5], -0.476; in [6], -0.0573; in assay [7], 0.0952. The composite z-score in assay [8] is -0.296; in assay [9] it was 0.447; in assay [10], -0.023. In assay [2], this molecule returned a z-score of -0.337.
Take `CCOC(=O)[C@H](CC(C)C)NC(=O)CCC1CC(OC(=O)NCCc2ccc(F)cc2)CC2(CCCC(COC(=O)NCCCN3CCCC3=O)O2)O1` (stereo not given in full): the composite z-score in [1] is 0.681; in [3], 0.491; in assay [4], 0.116; in assay [5], -0.0004; in assay [6] it was 0.0108; in assay [7], -0.2. Besides, the composite z-score in [8] was -0.451; in [9], 0.422; in assay [10], 1.54. For the same molecule, the z-score in [2] is -1.2.
For `COc1ccc(OC[C@H]2CN3[C@@H](CC[C@@H](C)[C@@H]3c3ccc(Br)cc3)C(=O)O2)cc1`, the composite z-score in assay [1] is 0.191; in assay [3], 0.579; in assay [4], -0.146; in [5] it was -0.855; in assay [6] it was -0.176; in assay [7], -0.221. For the same molecule, the figures for the composite z-score in assay [8], in assay [9] and in [10] were 0.0121, 0.5 and 0.641, respectively. The same molecule returned a z-score in [2] of -0.757.
For the molecule `COc1ccc(O[C@H]2C=C[C@@H](c3ccccc3)O[C@@H]2CON=C(C)CCN2CCCc3nc(C)c(C)cc32)cc1`, the composite z-score in assay [1] is 1.09; in assay [3] it was 0.597; in [4] it was 0.284; in [5] it was -0.425; in assay [6], -0.0869; in assay [7] it was -0.0769. In addition, the composite z-score in assay [8] was -0.158; in assay [9], 0.358; in assay [10], 0.651. This molecule also had a z-score in [2] of -2.04.
As for `CC(CCN1CCCc2nc(C)c(C)cc21)=NO[C@H](C)c1cn([C@H](CO)Cc2ccccc2)nn1`, the composite z-score was 1.01 in assay [1]; 0.796 in assay [3]; -0.276 in assay [4]; -0.519 in assay [5]; -0.0704 in assay [6]; -0.16 in assay [7]. In addition, the composite z-score is 0.029 in assay [8], 0.613 in assay [9] and -0.207 in assay [10]. This molecule gave a z-score in assay [2] of -1.73.
Turning to `COC(=O)[C@H](CCSC)NC(=O)CC=C[C@@H](C)CO`, the composite z-score is 0.264 in assay [1]; 1.58 in assay [3]; -1.12 in [4]; -2.32 in assay [5]; 0.149 in assay [6]; -0.0192 in [7]. The values for the composite z-score in [8], in [9] and in assay [10] were -0.394, 1.21 and -0.614, respectively. This molecule registered a z-score in assay [2] of 0.748.
`CCOC(=O)CCN1C(=O)[C@H]2[C@H]3[C@H](O)[C@H](O)CC(=NOCC=C(C)CCC=C(C)C)[C@@H]3CC[C@H]2C1=O`: the composite z-score in [1] is -0.401; in [3] it was 0.631; in assay [4], 0.113; in [5] it was -0.672; in assay [6] it was -0.1; in assay [7], -0.179. Further, the composite z-score in assay [8] is -0.0827; in assay [9], 0.166; in [10] it was -0.0599. The z-score in assay [2] was -0.469.
Take `CC(C)=NO[C@H](C)c1cn([C@@H]2COC[C@H]2O)nn1`: the composite z-score in assay [1] is 0.427; in assay [3], 0.48; in assay [4] it was -0.312; in assay [5] it was -0.956; in assay [6], -0.169; in [7], -0.138. In addition, the composite z-score in assay [8] is -0.216; in [9] it was 0.26; in [10], 0.159. The same molecule registered a z-score in [2] of 0.78.
As to `O=C1C2=CC[C@H]3C(=O)N(Cc4ccccc4)C(=O)[C@H]3[C@H]2[C@H](O)[C@@H]2O[C@H]12`, the composite z-score was -0.695 in [1]; 0.101 in assay [3]; -0.476 in [4]; -0.65 in assay [5]; -0.129 in assay [6]; -0.0553 in assay [7]. In addition, the values for the composite z-score in assay [8], in [9] and in assay [10] were -0.158, 0.237 and 0.0012, respectively. Moreover, the z-score in assay [2] is -5.09.
As for `CC(=O)OC[C@H]1O[C@H](CC=NO[C@H](C)c2cn([C@@H]3COC[C@H]3O)nn2)C=C[C@@H]1OC(C)=O`, the composite z-score in [1] was -0.535; in [3], 0.0524; in [4], -0.616; in assay [5] it was -0.934; in assay [6] it was -0.0685; in [7] it was -0.206. Also, the composite z-score in assay [8] was -0.17; in assay [9], 0.637; in assay [10], 0.799. Moreover, the z-score in [2] was -0.774.
For the molecule `COC(=O)[C@H](C)NC(=O)CCC1CC(OC(=O)NCc2ccc3c(c2)OCO3)CC2(CCCC(COC(=O)NCCCN3CCCC3=O)O2)O1` (stereo not given in full), the composite z-score was 1.32 in assay [1]; 0.849 in assay [3]; 0.924 in assay [4]; -0.151 in assay [5]; -0.0644 in assay [6]; -0.186 in [7]. Moreover, the composite z-score in assay [8] worked out at 0.0215; in [9], 0.286; in [10] it was 0.88. This molecule showed a z-score in [2] of -1.87.
Regarding `COCOc1ccc(Br)cc1C(=O)C=Cc1ccc2c(c1)OCO2`, the composite z-score in assay [1] is -0.478; in [3] it was 0.489; in assay [4], -0.978; in assay [5], -1.25; in assay [6], -0.0721; in [7], -0.2. The composite z-score was determined as 0.0689 in assay [8], 0.0258 in assay [9] and 0.075 in assay [10]. Besides, the z-score in [2] was -3.81.
